Measurements from PubChem BioAssay AID1211 (NMMLSC, 2008).
A number with no mark means an inactive call. Active and inactive are the calls of the source. How the calls were made is not given here.

Target: Estrogen receptor (Homo sapiens) (UniProt P03372)
Experiment: displacement of fluorescent estrogen from ERalpha – cell-based, Cos7 ERalpha-GFP, flow cytometry, primary screen (AID 1211);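 further: 0% = DMSO vehicle wells and 100% = no E2-Alexa633 signal left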
Settings: fluorescent ligand competition, at 10 µM, active compounds read high

Chain of Estrogen receptor (Homo sapiens) (P03372 whole entry, looked up): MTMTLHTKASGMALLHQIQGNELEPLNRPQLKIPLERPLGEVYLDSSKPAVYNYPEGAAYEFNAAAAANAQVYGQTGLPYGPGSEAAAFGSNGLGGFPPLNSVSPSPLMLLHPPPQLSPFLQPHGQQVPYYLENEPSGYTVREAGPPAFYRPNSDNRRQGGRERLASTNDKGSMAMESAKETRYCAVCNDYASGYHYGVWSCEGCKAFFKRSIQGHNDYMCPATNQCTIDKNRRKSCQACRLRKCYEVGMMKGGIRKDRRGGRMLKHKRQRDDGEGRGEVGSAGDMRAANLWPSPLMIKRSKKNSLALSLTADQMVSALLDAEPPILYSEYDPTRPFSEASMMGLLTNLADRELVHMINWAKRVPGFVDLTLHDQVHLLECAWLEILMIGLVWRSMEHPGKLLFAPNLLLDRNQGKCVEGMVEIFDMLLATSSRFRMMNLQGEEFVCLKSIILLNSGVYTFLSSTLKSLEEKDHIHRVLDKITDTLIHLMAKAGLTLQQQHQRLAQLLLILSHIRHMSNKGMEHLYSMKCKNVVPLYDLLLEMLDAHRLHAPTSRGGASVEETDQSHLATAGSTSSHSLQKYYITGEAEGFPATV

Structure (SMILES)	inhibition of ligand binding
COc1cc(C2CC(=O)Nc3c2ccc2ccccc32)cc(Cl)c1O (centres undefined)	0%
COc1cc(C2C(C#N)=C(N)Oc3cc(C)oc(=O)c32)cc2c1OCO2 (centres undefined)	9%
N#Cc1c2c(c(=O)n3c1[nH]c1ccccc13)CCCC2	23%
O=C(Nc1cc(C(F)(F)F)ccc1N1CCOCC1)C1Cc2ccccc2CN1C(=O)c1ccco1 (centres undefined)	56%
CCOc1ccc(NS(=O)(=O)c2ccc3c(c2)[C@H]2C=CC[C@H]2[C@@H](c2ccc(C(=O)O)cc2)N3)cc1	66% (active)
O=C(O)COc1cc2oc(=O)c3c(c2cc1Cl)CCCC3	0%
Fc1ccc2c(c1)[C@H]1OCC[C@H]1[C@@H](c1ccco1)N2	34%
CC(C)C1CC(CCNCc2ccc3c(c2)OCO3)(c2ccccc2)CCO1 (centres undefined)	26%
Cc1ccc(-n2cc3c(c(C#N)c2=N)CC(C)(C)CC3=O)cc1	35%
CC1(C)C=C(c2ccc(O)cc2)CC(C)(C)N1	8%
COC(=O)c1ccc(OCc2c(C)noc2C)cc1	22%
Cc1c(Cc2ccccc2)c(=O)n2c([nH]c3ccccc32)c1C#N	5%
CC1(C)Cc2[nH]c3ccccc3c2C(C)(C)N1	6%
COc1ccc(C2CC(=O)Nc3ccccc3S2(=O)=O)cc1OC (centres undefined)	0%
COc1cc([N+](=O)[O-])cc2c1NC(c1ccc(Br)cc1)C1CC=CC21 (centres undefined)	0%
CCSc1nc2c(cnn2-c2ccc(C)cc2)c(=O)[nH]1	22%
CC1=CC(C)C2(CO)COC(c3ccccc3O)C1C2C (centres undefined)	0%
CC1(C)CC(=O)c2cn(-c3ccc(Cl)cc3)c(=N)c(C#N)c2C1	35%
CCOc1ccc(NS(=O)(=O)c2ccc3c(c2)[C@H]2C=CC[C@H]2[C@@H](c2ccc([N+](=O)[O-])cc2)N3)cc1	9%
Nc1ccc2nc3n(c(=O)c2c1)CCC3	34%

Structure (SMILES)	inhibition of ligand binding
Cc1nn(-c2ccc(Cl)cc2)c2sc(C(=O)N3CCN(c4ccccn4)CC3)cc12	50%
Cc1cc(C)c2c(c1)[C@@H]1C=CC[C@@H]1[C@H](c1ccc(S(=O)(=O)N3CCOCC3)cc1)N2	66% (active)
COc1cc(O)c2c(=O)c3c(OC)c(O)ccc3oc2c1	63%
CC(=O)N1c2ccc3ccccc3c2C2C=CCC2C1c1ccc(Br)cc1 (centres undefined)	48%
COc1cccc(C2NCCc3cc(OC)c(OC)cc32)c1 (centres undefined)	10%
CC(=O)Oc1ccc2c(c1)CCC1C2C(O)CC2(C)C(=O)CCC12 (centres undefined)	15%
COc1cccc2sc(Nc3nnc(-c4ccc(F)cc4)o3)nc12	17%
COCCCn1c(Cc2csc(Nc3cccc(Cl)c3)n2)nnc1SCC(=O)OC1CCCCC1	37%
Cc1ccn2c(NCc3ccc4c(c3)OCO4)c(-c3ccc(O)cc3)nc2c1	32%
COc1cc2c(cc1OC)CC(C)(C)N(Cc1ccco1)C2	0%
C=C1c2ccc(OC)cc2NC(=O)N1c1ccccc1	4%
CCNC(=O)c1ccc2c(c1)C1C3CCC(C3)C1C(c1ccccc1)N2 (centres undefined)	66% (active)
Cc1ccc2c(c1)C1C=CCC1C(C(=O)O)N2 (centres undefined)	0%
CCOc1cc2c(cc1OCC)C(C1CCCCC1)NCC2 (centres undefined)	1%
O=C(O)C1Nc2c(O)cccc2C2C=CCC12 (centres undefined)	6%
N#Cc1ccc(-c2cccnc2)nc1SCC(=O)Nc1sc2c(c1C#N)CCC2	15%
CCN(c1ccccc1)S(=O)(=O)c1ccc2[nH]cc(C(=O)NCCOC)c(=O)c2c1	22%
CCCCCCc1cc2c3c(c(=O)oc2cc1OCC(=O)O)CCCC3	1%
COc1ccccc1C1Nc2c(C(=O)O)cccc2C2C3CCC(C3)C12 (centres undefined)	19%
